High-throughput results deposited in PubChem by National Center for Advancing Translational Sciences (NCATS).
Many of the other results were omitted from the sample, so hits are more common in it than they were.
RECQ1 helicase – blocks DNA unwinding by human RECQ1 | hit rate 0.54% among 240,000 | RECQ1 DNA unwinding, red fluorescence kinetic read | Potency, µM (top dose mostly 57.3 µM), for inactives: top-dose activity, negative = inhibition, usual class: inhibitors | AID 2549;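 also: plate controls were vehicle for no effect and no enzyme for full effect; nearly all actives have a fitted effect of over 30% in size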
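50 nM RECQ1T1 preincubated 15 min with compound in Tris pH 8.0 buffer with MgCl2, DTT, Tween-20 and 2.5 ug/ml poly(dI-dC); started with 200 nM TAMRA/BHQ-2 forked duplex and 2 mM ATP. Unwinding read as fluorescence (525/598 nm), two reads 2 h apart.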
APEX1 inh – APE1 (human) endonuclease inhibition; recombinant APE1, TAMRA/BHQ-2 abasic DNA cleavage fluorescence; P27695; AID 2517; hit rate 0.35% among 350,000; Potency, µM (titrated, usually from 65.8 µM), inactives show at the highest dose activity change, negative = inhibition, most hits filed as inhibitors;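 also: plate controls were vehicle for no effect and reference inhibitor for full effect; nearly all actives have a fitted effect of over 55% in size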
Target sequence (P27695 whole entry, looked up): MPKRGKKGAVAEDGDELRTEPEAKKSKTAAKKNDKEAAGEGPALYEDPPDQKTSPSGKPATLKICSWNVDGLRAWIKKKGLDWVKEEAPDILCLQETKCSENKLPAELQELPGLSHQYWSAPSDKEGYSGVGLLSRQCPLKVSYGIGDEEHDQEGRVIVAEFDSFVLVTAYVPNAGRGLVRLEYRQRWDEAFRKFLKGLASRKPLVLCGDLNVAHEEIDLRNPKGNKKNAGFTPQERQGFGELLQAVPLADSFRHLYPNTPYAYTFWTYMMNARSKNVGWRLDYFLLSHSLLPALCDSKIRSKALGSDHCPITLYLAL
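Measures dequenching upon AP-site incision of a 5'-TAMRA/3'-BHQ-2 THF-containing duplex, 50 nM; human APE1 0.75 nM after 15 min room-temperature exposure to compound; kinetic three-point read at one-minute spacing.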
JMJD2E inh – inhibitors of human JMJD2E histone demethylase; AID 2147; Potency, µM (top dose mostly 57.1 µM), for inactives: at the top dose activity change, negative = inhibition, actives largely listed as inhibitors; hit rate 1.6% among 230,000; JMJD2E catalytic domain, FDH-coupled NADH fluorescence (FDH is formaldehyde dehydrogenase); B2RXH2; active = well fitted inhibition curve with a large enough effect, not every such curve was filed as active; inconclusive = small, poorly fitted or top-dose-only effect, or another doubt; inactive = no such curve, though single readings can be large or run the other way;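 also: 0% = wells with enzyme and -100% = buffer wells without enzyme; nearly all actives have a fitted effect of over 50% in size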
Target sequence (B2RXH2 1-337 limits assumed): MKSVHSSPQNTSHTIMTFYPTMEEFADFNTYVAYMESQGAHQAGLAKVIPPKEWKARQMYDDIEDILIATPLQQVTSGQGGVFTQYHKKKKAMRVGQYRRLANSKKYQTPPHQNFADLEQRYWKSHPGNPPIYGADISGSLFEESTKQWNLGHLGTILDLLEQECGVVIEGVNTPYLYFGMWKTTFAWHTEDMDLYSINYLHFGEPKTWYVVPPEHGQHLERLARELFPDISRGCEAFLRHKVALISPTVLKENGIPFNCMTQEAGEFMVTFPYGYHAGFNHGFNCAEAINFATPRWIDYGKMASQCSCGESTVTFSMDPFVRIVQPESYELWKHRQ
BLM inh – inhibitors of human Bloom syndrome helicase BLM. P54132. AID 2528. Potency, µM (top dose mostly 56.1 µM), for the others: top-dose activity change, negative = inhibition, usual class: inhibitors. hit rate 0.2% among 350,000. recombinant BLM DNA unwinding, fluorescence dequenching;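 also: plate controls were vehicle for no effect and no enzyme for full effect; nearly all actives have a fitted effect of over 35% in size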
TDP1 block – TDP1 (human) enzyme inhibition | recombinant TDP1, AlphaScreen DNA substrate cleavage | Potency, µM (series often up to 130 µM), without a hit: at the top dose activity change, negative = inhibition, usual class: inhibitors | hit rate 0.28% among 350,000 | AID 485290; also: nearly all actives have a fitted effect of over 40% in size
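Signal: AlphaScreen proximity between streptavidin donor and anti-FITC acceptor beads on intact substrate. Reaction: Tdp1 1 nM, substrate 15 nM final, 5 min RT after 15 min compound preincubation.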
L3MBTL1 block – L3MBTL1 (human) inhibition; Potency, µM (series often up to 57.1 µM), without a hit: at the highest dose activity, negative = inhibition, hits mostly inhibitors; AlphaScreen L3MBTL1–H3K9me1 peptide binding; hit rate 0.66% among 230,000; also: nearly all actives have a fitted effect of over 60% in size
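AlphaScreen assay: L3MBTL1 (50 nM final) was preincubated 30 min at room temperature with biotinylated H3(1-15)K9me1 peptide (75 nM final), then 30 min with library compounds; streptavidin donor and nickel chelate acceptor beads (10 ug/mL final) added, 30 min dark.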
Starred values were filed as active, the others as inactive; i = inactive; u = inconclusive; x = no result shown; ! = not active in a repeat; [ ] = dose if it differs, or a comment. Unless noted, calls follow the shape of the dose curve; as a rule, active = well fitted curve in the direction sought with a large enough effect; inconclusive = small, poorly fitted or top-dose-only effect, or another doubt; inactive = no such curve, though single readings can be large; an effect the other way counts as inactive or inconclusive. Unless noted, % is scaled to controls: 0 for no effect and ±100 for the full control effect; potency is read from the fitted curve at half-maximal effect.

SMILES	RECQ1 helicase	APEX1 inh	JMJD2E inh	BLM inh	TDP1 block	L3MBTL1 block
O=C1CCCN2N=C(SCC(=O)Nc3nccs3)SC2=N1	-1%	-8%	6%	-17%	45µM*	-24%
COc1ccc(S(=O)(=O)NCCCCC(=O)O)cc1C(=O)O	-7%	3%	1%	3%	3%	0%
Cc1ccc(-n2nc3c(N4CCC(C(=O)N5CCCCC5)CC4)nnc(C)c3c2C)cc1	x	x	x	2%	0%	x
CC1=NN(c2ccccc2)C(=O)/C1=C\c1ccc(Br)s1	-14%	-9%	3.2µM*	-4%	9%	u
Cc1cc(/C=C2/SC(=S)N(c3ccc([N+](=O)[O-])cc3)C2=O)c(C)n1-c1cccnc1	-2%	5%	-28%	-4%	10%	-3%
C#CCOCCOCCOCCNc1nc(N2CCOCC2)nc(N2CCN(C(=O)[C@H](Cc3cc4ccccc4[nH]3)n3cc([C@@H](N)CC(C)C)nn3)CC2)n1	-14%	-5%	-5%	-10%	4%	-1%
O=C(Oc1cccc(/C=N/Nc2nc(Nc3ccccc3)nc(N3CCOCC3)n2)c1)c1ccco1	22µM*	7%	2%	-7%	5%	-17%
O=C(O)c1ccc(-n2cccc2/C=N\NC(=O)c2cc3cc(Br)ccc3o2)cc1	u	3.5µM*	u	-6%	1.1µM*	x
CSc1nc(C)cc(OCC(=O)N/N=C/c2ccccc2O)n1	-6%	8%	25µM*	3%	4%	1%
Cc1ccc(CNC(=O)C2CCCN(S(=O)(=O)c3cn(C)cn3)C2)cc1 (stereo not given)	x	x	x	2%	4%	x
Cc1cc(C)c2sc(NNC(=O)c3ccc(S(=O)(=O)N4CCc5ccccc5C4)cc3)nc2c1	-4%	-6%	13µM*	3%	11%	u
CCCc1cc(=O)[nH]c(SCC(=O)N2N=C(c3ccc(Cl)cc3)CC2c2ccco2)n1 (stereo not given)	7%	8%	0%	-5%	-2%	-7%
COc1ccc(Cc2nc(C(=O)Nc3ccc(Cl)cc3)cs2)cc1	-10%	-2%	-8%	-7%	-3%	x
CC(C)c1ccc(C2c3c(-c4ccccc4O)n[nH]c3C(=O)N2CCc2ccccc2)cc1 (stereo not given)	x	x	x	-8%	2%	x
Oc1ccc(F)c2cccnc12	-2%	2%	20µM*	-4%	5%	u
Cc1ccc(NS(=O)(=O)c2cc3c(cc2-c2ccco2)NC(=O)CO3)cc1C	x	x	x	x	0%	x
CC(=O)N1CCC(N(C(=O)Nc2ccc(C)c(F)c2)C(C)C)CC1	x	x	x	-2%	6%	x
O=C(O)c1ccc(NC(=S)NC(=O)c2ccc(-c3ccc(Br)cc3)o2)cc1	x	-58%	x	-25%	14µM*	x
N#C/C(=C\c1ccc(-c2ccc(Cl)c(C(=O)O)c2)o1)c1nc2ccccc2[nH]1	x	27µM*	x	u	x	-28%
O=C(CNS(=O)(=O)c1ccc(Br)cc1Cl)OCC(=O)c1ccc[nH]1	x	10%	x	x	1%[0.505 µM]	-3%
COc1ccc(Cl)cc1NC(=O)Cn1c(=O)n(-c2ccc(C)cc2)c(=O)c2ccc(C(=O)NCc3ccccc3Cl)cc21	x	x	x	-3%	2%	x
O=C(CNC(=O)c1cccnc1)N/N=C/c1ccc(O)cc1O	x	-6%	x	-9%	x	x
CC1(C)CC(=O)C2=C(C1)NC(Nc1nc3ccccc3o1)=NC2c1cccnc1 (stereo not given)	x	x	x	x	0%	x
COc1ccc(C2=Nn3c(nnc3-c3ccccc3OC)SC2)cc1O[C@H]1CCOC1	x	2%	x	x	x	x
CC1(OC(=O)CCc2ccccc2)C(=O)C=C2C=C(c3ccc(C#N)cc3)N(C(CO)CO)C=C2C1=O (stereo not given)	3%[11.5 µM]	-3%[12.4 µM]	3.5µM*	-4%[12.4 µM]	3%[21 µM]	x
SMILES	RECQ1 helicase	APEX1 inh	JMJD2E inh	BLM inh	TDP1 block	L3MBTL1 block
Cc1ccc(C)c(N2CCN(S(=O)(=O)c3cc(Br)cc4c3N(C(=O)C3CC3)CC4)CC2)c1	x	x	x	0%	6%	x
C=Cc1ccc(CSc2nc(-c3ccccc3C)nc3c2Cc2c(CO)cnc(C)c2O3)cc1	x	x	x	-1%	5%	x
CCC/C=C1\CCCOC(C(=O)NCc2ccccc2)(C(F)(F)F)C1 (stereo not given)	-4%	-2%	x	4%	4%	x
Oc1ccc(CN2CCN(c3ccccc3)CC2)c2cccnc12	-16%	8%	18µM*	4%	7%	0%
CC(C)CN=Cc1c(O)c([N+](=O)[O-])cc2oc3c(c12)CCCC3	-3%	21%	13µM*	-1%	-3%	-8%
CCN(CC)C(=O)c1c[nH]c2ccc(S(=O)(=O)Nc3cc(C)cc(C)c3)cc2c1=O	-7%	-6%	32µM*	-11%	0%	-2%
CC(=O)COC(=O)C1CCN(S(=O)(=O)c2cc([N+](=O)[O-])ccc2Cl)CC1	-19%	u	2%	-9%	u	28µM*
C=C(C)C(=O)Nc1cccc(C2=NOC3(C2)C[C@@H](C(N)=O)N(C(=O)C(=C)C)C3)c1 (stereo not given in full)	i	-4%	-18%	-2%	x	x
COc1ccc(CNC(=O)CCc2nc(-c3ccc(C)cc3)no2)c(OC)c1	x	x	x	0%	8%	x
O=C(Cn1cc(C(F)(F)F)ccc1=O)N/N=C/c1ccccc1O	-4%	-2%	10µM*	-4%	4%	-26%
Cc1c(C)c2c(c(C)c1O)CCC(C)(C(=O)O)O2 (stereo not given)	x	-5%	x	x	x	-11%
CCc1nn(-c2ccccc2)c2nc(-c3cccc(OC)c3)c3cc(OC)c(OC)cc3c12	x	x	x	-3%	2%[12.3 µM]	x
Cc1[nH]c2ccccc2c1/C=N/Nc1ccccc1[N+](=O)[O-]	-19%	-7%	-9%	-14%	10%	18µM*
COC(=O)C1=C(C)NC(=O)/C1=C\c1cc(C)n(-c2ccc(F)cc2)c1C	i	17%	20µM*	-21%	-2%	-7%
COc1ccc(Cl)cc1NC(=O)CSc1cn(CC(=O)N2CCCCC2)c2ccccc12	x	x	x	-5%	0%	x
S=c1nc(-c2ccccc2Br)[nH][nH]1	i	9%	14µM*	-11%	6%	-16%
CC(C)(C)c1ccccc1Nc1nc(C#N)nc(NC2CCCC2)n1	x	x	x	x	-6%	x
COc1ccc(C(=O)c2ccccc2)c(O)c1O	i	-4%	22µM*	-2%	-5%	x
CCOc1ccc(C(=O)Nc2ccc(-c3nc4cc(CC)ccc4o3)cc2)cc1	x	x	x	0%	1%[12.3 µM]	x
COc1ccc(Cc2nnc(N/N=C/c3ccc(O)cc3)[nH]c2=O)cc1OC	-1%	-1%	14µM*	1%	11%	18µM*
CCN(CC)CCNC(=O)c1c(C)oc2ncnc(N3CCOCC3)c12	x	x	x	-6%	2%	x
COc1cccc(/C=N/NC(=O)c2c(-c3ccccc3)noc2C)c1O	-4%	-4%	32µM*	-2%	5%	-4%
Cc1ccccc1-c1nc(N2CCN(C)CC2)c2ccccc2n1	i	0%	x	-7%	x	x
C#CCOCCOCCOCCNc1nc(N2CCN(C(=O)C(Cc3cc4ccccc4[nH]3)n3cc(C(N)Cc4ccc(O)cc4)nn3)CC2)nc(N2CCN(C(=O)C(CCC(=O)O)n3cc(C(N)C(C)CC)nn3)CC2)n1 (stereo not given)	x	5%	x	x	0%	25µM*
